Experimental data: PubChem BioAssay
Activity calls are given as the source filed them. How the calls were made is not given here.

Tested on: Aerobactin synthetase IucA (Klebsiella pneumoniae hvKP1)
Assay: IucA enzyme inhibition, primary screen, biochemical, Spectrum library (AID 1346200);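 further: 100% = wells without compound and 0% = wells lacking enzyme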
Settings: malachite green pyrophosphate, A620, at 8 µM, stronger effect = lower value

| Compound | activity remaining |
| --- | --- |
| CCOC(=O)[C@H](CCc1ccccc1)N[C@@H](C)C(=O)N1[C@H](C(=O)O)C[C@@H]2CCC[C@@H]21 | 103% (inactive) |
| C=C(C)[C@@H]1CC[C@]2(CO)CC[C@]3(C)[C@H](CCC4[C@@]5(C)CC[C@H](O)C(C)(C)C5CC[C@]43C)C12 (stereo not given in full) | 93.4% (inactive) |
| COc1ccc(-c2oc3ccccc3c(=O)c2O)cc1OC | 109% (inactive) |
| O=C(O[C@@H]1Cc2c(O)cc(O)cc2O[C@@H]1c1cc(=O)c(O)c2c(O)c(O)cc([C@H]3Oc4cc(O)cc(O)c4C[C@H]3O)c2c1)c1cc(O)c(O)c(O)c1 | 106% (inactive) |
| COCCCOc1cc(C[C@@H](C[C@H](N)[C@@H](O)C[C@H](C(=O)NCC(C)(C)C(N)=O)C(C)C)C(C)C)ccc1OC | 107% (inactive) |
